A1 inh: caspase 3/7 activation in MEF A1-2A-BIM cells, primary screen, A1 inhibitor project, cell-based, luminescence, HTS. Caspase-Glo 3/7 luminescence, 3 h; percent of clofoctol response, vehicle zero. caspase activation, % (no concentration beside the values). 0.066% of 330,000 active. AID 2462, 2010;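 active = over half of replicate activation scores above 10%, or exactly half above 10 with the replicate mean above 10; inconclusive = replicate mean below 10 yet half the replicates above 10; inactive = over half of replicates below 10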
CSC inhib: cancer stem cell viability inhibitors, primary screen, luminescence; 1.1% of 300,000 active; inhibition, % at 7.5 µM; AID 2717, 2010; cancer stem cell-like cells viability; in the data active = inhibition above about 75%; inconclusive = no clear call, values can overlap the other calls; tested in HMLE shEcad cells
Mdm2 MdmX PPI: inhibitors of human Mdm2-MdmX association, primary screen, cell-based, luminescence, split luciferase, SaOS-2, uHTS. Protein Mdm4 (Homo sapiens) + E3 ubiquitin-protein ligase Mdm2 (Homo sapiens), …. 3% of 330,000 active. SaOS-2 split-luciferase Mdm2/MdmX complementation. inhibition, % at 8 µM. AID 485346, 2010;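 active = inhibition of at least 50% at 8 µM in the primary screen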
Target sequence (O15151 whole entry, looked up): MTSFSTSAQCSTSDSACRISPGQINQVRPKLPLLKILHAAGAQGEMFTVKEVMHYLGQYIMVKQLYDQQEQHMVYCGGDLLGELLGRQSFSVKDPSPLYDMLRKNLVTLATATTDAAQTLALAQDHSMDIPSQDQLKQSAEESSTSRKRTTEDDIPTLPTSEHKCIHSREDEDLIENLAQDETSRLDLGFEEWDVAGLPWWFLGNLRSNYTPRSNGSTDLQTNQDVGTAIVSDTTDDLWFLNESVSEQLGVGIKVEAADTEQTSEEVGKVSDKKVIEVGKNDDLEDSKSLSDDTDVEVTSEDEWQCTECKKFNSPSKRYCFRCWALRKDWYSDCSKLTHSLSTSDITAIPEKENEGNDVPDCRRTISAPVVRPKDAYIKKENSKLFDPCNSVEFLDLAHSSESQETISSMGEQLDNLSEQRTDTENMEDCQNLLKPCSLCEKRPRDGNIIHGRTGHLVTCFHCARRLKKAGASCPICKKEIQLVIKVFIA
Target sequence (Q00987 whole entry, looked up): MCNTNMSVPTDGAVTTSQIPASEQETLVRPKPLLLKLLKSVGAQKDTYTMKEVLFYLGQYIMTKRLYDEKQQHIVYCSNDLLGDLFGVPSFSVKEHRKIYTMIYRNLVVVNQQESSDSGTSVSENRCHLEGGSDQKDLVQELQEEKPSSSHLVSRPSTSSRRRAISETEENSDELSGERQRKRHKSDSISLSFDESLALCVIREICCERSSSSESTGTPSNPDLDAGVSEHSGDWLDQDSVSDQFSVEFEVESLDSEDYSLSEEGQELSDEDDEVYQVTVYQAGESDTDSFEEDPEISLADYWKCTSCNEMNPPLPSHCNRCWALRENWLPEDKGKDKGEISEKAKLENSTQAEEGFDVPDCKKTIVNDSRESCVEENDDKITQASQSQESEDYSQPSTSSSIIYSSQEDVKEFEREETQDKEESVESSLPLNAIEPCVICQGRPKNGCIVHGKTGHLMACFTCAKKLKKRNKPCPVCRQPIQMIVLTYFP
aSyn UTR inh: MLPCN primary screen, SNCA 5' untranslated region | 0.82% of 300,000 active | alpha-synuclein 5'UTR reporter, inhibitor activity | inhibition, % (tested at 7.5 µM); in the data active = inhibition above about 60%; inconclusive = no clear call, values can overlap the other calls;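 note: H4 neuroglioblastoma cells stably carrying SNCA 5'UTR luciferase fusion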
Beta apoptosis: inhibitors of cytokine-induced beta cell apoptosis, primary screen, luminescence; INS-1E cytokine-induced death, ATP luminescence, 48 h; percent of positive-control rescue, neutral wells zero; protection from apoptosis, % (test concentration not listed); 0.8% of 300,000 active;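 active = Every replicate reaches about 75%, or at least half do and their mean reaches it too, limit read from the data; inconclusive = At least half of replicates reach the limit but their mean does not; inactive = Under half of replicates reach the limit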;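 note: higher means more ATP so stronger rescue from cytokine killing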
Mdm2 MdmX conf: Mdm2-MdmX complex disruptors, retested hits, confirmation, luminescence, single concentration; shares compounds with Mdm2 MdmX PPI; Mdm2-MdmX binding, luminescent assay; inhibition, % at 8 µM; 55% of 10,000 active; in the data active = inhibition above about 40%
FLuc counter: full-length luciferase signal inhibition, confirmation, counter-screen for Mdm2/MdmX interaction inhibitor project, cell-based, single concentration, SaOS-2. shares compounds with Mdm2 MdmX PPI. SaOS-2 full-length luciferase counterscreen, luminescence. inhibition, % at 8 µM. 77% of 6,200 active. AID 504607, 2011;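 active = mean inhibition at 8 µM reaching about 37%, which flags the compound as non-specific, limit read from the data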;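 note: p53-null SaOS-2 cells with luciferase driven by a doxycycline-inducible promoter; compound on cells about two nights before reading with doxycycline added after day one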
Numbers stand for hits. Hits are enriched below; roughly 4.1% of the tested compounds scored in any of these assays.

Results for COc1ccccc1/C=C/C(=O)OCC(=O)Nc1ccc(Cl)cn1 ?
A1 inh: inactive; CSC inhib: inactive; Mdm2 MdmX PPI: 55; aSyn UTR inh: inactive; Beta apoptosis: inactive; Mdm2 MdmX conf: 51; FLuc counter: 60

Results for COc1ccc(S(=O)Cc2ccc(C(=O)N3CCN(c4cccc(C)c4C)CC3)o2)cc1 (centres undefined) ?
A1 inh: inactive; CSC inhib: inactive; Mdm2 MdmX PPI: 50; aSyn UTR inh: inactive; Beta apoptosis: inactive; Mdm2 MdmX conf: 55; FLuc counter: 36

Results for CC(=O)c1c(C)[nH]c(C(=O)Nc2cccc(S(=O)(=O)N3CCCC3)c2)c1C ?
A1 inh: inactive; CSC inhib: inactive; Mdm2 MdmX PPI: 70; Beta apoptosis: inactive; Mdm2 MdmX conf: inactive

What do the screens show for `Cc1cc(C)cc(N=c2c([N+](=O)[O-])nn(-c3ccc4c(c3)OCCO4)n2O)c1`?
A1 inh: inactive; CSC inhib: inactive; Mdm2 MdmX PPI: 70.2; aSyn UTR inh: inactive; Beta apoptosis: inactive; Mdm2 MdmX conf: 64.6; FLuc counter: 44.8

Results for OCc1ccc(O)c2ncccc12 ?
A1 inh: inactive; CSC inhib: inactive; Mdm2 MdmX PPI: 86; aSyn UTR inh: 66; Beta apoptosis: 107; Mdm2 MdmX conf: 82; FLuc counter: 43

Results for CCn1nc(C)c(CN2CCCC(CNS(=O)(=O)c3ccc(OC)cc3)C2)c1C (centres undefined) ?
A1 inh: inactive; CSC inhib: inactive; Mdm2 MdmX PPI: inactive; aSyn UTR inh: inactive; Beta apoptosis: inactive

What do the screens show for `Cc1ccc(NC(=O)CCC(=O)NNC(=O)Nc2cccc(Cl)c2)c(C)c1`?
A1 inh: inactive; CSC inhib: inactive; Mdm2 MdmX PPI: inactive; aSyn UTR inh: inactive; Beta apoptosis: inactive

What do the screens show for `O=C(Nc1ccc([N+](=O)[O-])cc1)C(=O)Nc1cccc(C(=O)O)c1`?
A1 inh: inactive; CSC inhib: inactive; Mdm2 MdmX PPI: 64; aSyn UTR inh: 102; Beta apoptosis: inactive; Mdm2 MdmX conf: 67; FLuc counter: inactive

How did COc1ccc(OC)c2c1C(=O)C(Cl)=C(Cl)C2=O do in these assays?
A1 inh: inactive; CSC inhib: 96; Mdm2 MdmX PPI: 96; aSyn UTR inh: inactive; Beta apoptosis: 114; Mdm2 MdmX conf: 100; FLuc counter: inactive

Results for Cc1cccc(CS(=O)(=O)c2ncc(Cl)c(C(=O)NCc3ccccc3)n2)c1 ?
A1 inh: inactive; CSC inhib: inactive; Mdm2 MdmX PPI: 83.1; aSyn UTR inh: 63.8; Beta apoptosis: inactive; Mdm2 MdmX conf: 65.7; FLuc counter: inactive

What do the screens show for `CCOc1ccc(N(C(=O)/C=C/C(=O)Nc2cc(C)on2)C(C(=O)NC2CCCC2)c2ccccc2C)cc1` (centres undefined)?
A1 inh: inactive; Mdm2 MdmX PPI: 81; aSyn UTR inh: inactive; Mdm2 MdmX conf: 77; FLuc counter: inactive

What do the screens show for `Oc1ccc(CNc2ccccc2F)c2cccnc12`?
A1 inh: inactive; Mdm2 MdmX PPI: 89; aSyn UTR inh: 87; Beta apoptosis: inactive; Mdm2 MdmX conf: 85; FLuc counter: inactive

What do the screens show for `N=c1c(C(=O)NCC2CCCO2)cc2c(=O)n3ccccc3nc2n1C1CCCCC1` (centres undefined)?
A1 inh: inactive; CSC inhib: inactive; Mdm2 MdmX PPI: inactive; aSyn UTR inh: inactive; Beta apoptosis: inactive

How did COc1cc(C(=O)NC(=S)NC(C)C)cc(OC)c1OC do in these assays?
A1 inh: inactive; CSC inhib: inactive; Mdm2 MdmX PPI: inactive; aSyn UTR inh: inactive; Beta apoptosis: inactive

What do the screens show for `Cc1ccc(NC(=O)COc2ccccc2CNC(C)(C)CC(C)(C)C)cc1`?
A1 inh: inactive; CSC inhib: inactive; Mdm2 MdmX PPI: 90.3; aSyn UTR inh: inactive; Beta apoptosis: inactive; Mdm2 MdmX conf: 53.0; FLuc counter: 58.7

What do the screens show for `O=C(CNC(=O)c1ccc2c(=O)n3c(nc2c1)CCC3)Nc1ccc(F)c(F)c1`?
A1 inh: inactive; CSC inhib: inactive; Mdm2 MdmX PPI: inactive; aSyn UTR inh: inactive; Beta apoptosis: inactive

How did O=C1NC(NS(=O)(=O)c2ccccc2)(C(F)(F)F)C(=O)N1c1cccc(Cl)c1 (centres undefined) do in these assays?
A1 inh: inactive; Mdm2 MdmX PPI: inactive; aSyn UTR inh: inactive; Beta apoptosis: inactive

Results for COc1ccc(/C=N/NC(=O)c2cccnc2)cc1COc1ccc([N+](=O)[O-])cc1 ?
A1 inh: inactive; CSC inhib: inactive; Mdm2 MdmX PPI: 51; aSyn UTR inh: inactive; Beta apoptosis: inactive; Mdm2 MdmX conf: inactive; FLuc counter: 81

How did Cc1ccc(-n2nc3c(=O)n(CCCC(=O)NCC(C)c4ccccc4)nc(C)c3c2C)cc1 (centres undefined) do in these assays?
A1 inh: inactive; CSC inhib: inactive; Mdm2 MdmX PPI: inactive; aSyn UTR inh: inactive; Beta apoptosis: inactive

How did O=C(CCN1C(=O)/C(=C/c2ccccc2Cl)SC1=S)NCCc1ccc(O)cc1 do in these assays?
A1 inh: inactive; CSC inhib: inactive; Mdm2 MdmX PPI: 78; aSyn UTR inh: inactive; Beta apoptosis: inactive; Mdm2 MdmX conf: inactive; FLuc counter: 48

What do the screens show for `O=S(=O)(Nc1cccc(-n2cnnn2)c1)c1ccccc1C(F)(F)F`?
A1 inh: inactive; CSC inhib: inactive; Mdm2 MdmX PPI: inactive; aSyn UTR inh: inactive; Beta apoptosis: inactive

Compound activity: PubChem BioAssay, several laboratories
